In PubChem BioAssay one finds log fold change Tl+ flux data, which are given here for 13 compounds.

Test in all cases: BK channel mutant inhibitors and activators – cell-based, U2OS BacMam, thallium flux, beta subunits, selectivity assay, profiling panel (AID 1259406);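 further: initial slope of Thallos dye fluorescence rise after thallium is added; log ratio against the mean of 0.3% DMSO vehicle wells on the same plate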
For assay [1], the system named is F380Y. The following applies: U2OS BacMam BK variants, at 30 µM.
Assay [2] deals with F380Y/beta1. The following applies: U2OS BacMam BK variants, at 30 µM.
Assay [3] deals with F380Y/beta2Delta. The following applies: U2OS BacMam BK variants, at 30 µM.
Assay [4] deals with F380Y/beta4. The settings on record: U2OS BacMam BK variants, at 30 µM.
In assay [5] the target is Calcium-activated potassium channel subunit alpha-1 (Homo sapiens) + Leucine-rich repeat-containing protein 26 (Homo sapiens) (UniProt Q12791+Q2I0M4). The following applies: U2OS BacMam BK variants, F380Y/Slo1WT/gamma1, at 30 µM.
Calcium-activated potassium channel subunit alpha-1 (Homo sapiens) + Leucine-rich repeat-containing protein 26 (Homo sapiens), sequence (Q2I0M4 whole entry, looked up, one chain of several): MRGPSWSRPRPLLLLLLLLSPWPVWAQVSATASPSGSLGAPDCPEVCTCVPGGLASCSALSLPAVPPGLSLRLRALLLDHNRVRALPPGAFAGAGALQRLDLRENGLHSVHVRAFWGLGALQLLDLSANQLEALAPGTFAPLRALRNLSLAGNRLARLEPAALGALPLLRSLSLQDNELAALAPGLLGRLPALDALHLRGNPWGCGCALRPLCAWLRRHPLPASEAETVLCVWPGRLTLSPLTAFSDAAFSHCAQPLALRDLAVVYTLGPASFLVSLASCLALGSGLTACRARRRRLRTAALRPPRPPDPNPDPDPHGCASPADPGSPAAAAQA
Assay [6] concerns R275C. The following applies: U2OS BacMam BK variants, at 30 µM.
The test system of assay [7] is R275C/beta1. The settings on record: U2OS BacMam BK variants, at 30 µM.
Assay [8] deals with R275C/beta2Delta. The following applies: U2OS BacMam BK variants, at 30 µM.
In assay [9] the test system is R275C/beta4. The settings on record: U2OS BacMam BK variants, at 30 µM.
Assay [10] relates to R275C/Slo1WT/beta2. The settings on record: U2OS BacMam BK variants, at 30 µM.

Values without a mark were called inactive. Activity calls are given as the source filed them.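 How the source made its calls: active means thallium flux through the channel raised or lowered by more than 3 SD from vehicle-only wells, actives on both sides; inactive means the rest.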

As for `COCCCNC(=O)C(C#N)=CN(C)C`, the log fold change Tl+ flux in assay [1] is -0.062; in assay [2], -0.0601; in assay [3], -0.103 (active); in [4] it was 0.0041; in [5] it was -0.0197; in assay [6] it was -0.0308. For the same compound, the log fold change Tl+ flux in assay [7] is -0.0584; in assay [8], -0.0395; in assay [9], -0.0325; in assay [10], 0.0541.

`O=C(NNC(=O)c1ccc2nonc2c1)c1cccc(C(F)(F)F)c1`: the log fold change Tl+ flux in assay [1] was 0.0115; in assay [2], 0.037; in assay [3], 0.0509; in [4], 0.00874; in assay [5], -0.0024; in assay [6], 0.0381. The log fold change Tl+ flux in [7] was 0.0483; in assay [8] it was 0.036; in assay [9], 0.0129; in assay [10] it was -0.0326.

Consider `CCOC(=O)CN(C=NC#N)c1ccc(OC)cc1`, for which the log fold change Tl+ flux was -0.0235 in assay [1]; 0.0113 in [2]; -0.0114 in assay [3]; 0.0329 in [4]; 0.0663 in assay [5]; 0.0146 in assay [6]. For the same compound, the log fold change Tl+ flux in assay [7] is -0.0574; in assay [8], -0.0152; in [9], -0.00948; in assay [10] it was 0.0303.

For `COc1cccc(CC(=O)NC2CCN(c3nccc(C(F)(F)F)n3)CC2)c1`, the log fold change Tl+ flux was -0.0079 in assay [1]; -0.0102 in assay [2]; 0.00797 in [3]; -0.0197 in [4]; -0.0334 in assay [5]; -0.0558 in assay [6]. For the same compound, the log fold change Tl+ flux in [7] was -0.0259; in [8], -0.00912; in assay [9], 0.0415; in [10], 0.0233.

In the case of `Cc1ccc(C(=O)CC(=CC(=C(C#N)c2ccc([N+](=O)[O-])cc2)c2ccc(C)cc2)c2ccccc2)cc1`, the log fold change Tl+ flux is 0.00161 in assay [1]; 0.0132 in assay [2]; -0.0182 in assay [3]; -0.0433 in assay [4]; -0.0481 in [5]; -0.0132 in assay [6]. The log fold change Tl+ flux was -0.025 in assay [7], -0.0508 in [8], -0.0482 in [9] and -0.0297 in [10].

On to `O=C(NCCSCc1ccco1)c1cncc(Br)c1`, for which the log fold change Tl+ flux in assay [1] was 0.0566; in assay [2], -0.00628; in assay [3], 0.00549; in assay [4], 0.0375; in assay [5], 0.0375; in assay [6] it was -0.0119. Further, the log fold change Tl+ flux is 0.0315 in assay [7], 0.0453 in assay [8], -0.016 in assay [9] and 0.024 in assay [10].

For `O=C(c1ccccc1)c1c(Cl)cc(C(F)(F)F)cc1Cl`, the log fold change Tl+ flux in assay [1] is -0.0258; in [2], 0.0352; in assay [3], 0.0614; in assay [4], 0.0559; in assay [5] it was 0.0324; in assay [6], 0.00162. Further, the log fold change Tl+ flux in assay [7] was 0.0087; in [8], 0.0434; in assay [9], 0.000317; in assay [10], 0.0159.

On to `NC(=NNC(=O)c1cccnc1)c1ccncc1`, for which the log fold change Tl+ flux was 0.0309 in assay [1]; -0.00892 in [2]; 0.0142 in assay [3]; 0.00925 in assay [4]; -0.00474 in assay [5]; -0.039 in [6]. Besides, the log fold change Tl+ flux in assay [7] was 0.0056; in assay [8], 0.00736; in assay [9], 0.00943; in assay [10], -0.0381.

Turning to `Clc1ccc(Sc2cn[nH]c2-c2ccc3c(c2)OCCO3)cc1`, the log fold change Tl+ flux was -0.025 in [1]; -0.0285 in assay [2]; -0.0116 in assay [3]; 0.0103 in assay [4]; -0.102 in [5]; 0.0336 in assay [6]. For the same compound, the log fold change Tl+ flux is -0.00464 in assay [7], -0.0611 in assay [8], -0.0292 in assay [9] and -0.0512 in assay [10].

In the case of `CS(=O)(=NS(=O)(=O)c1ccc(OC(F)(F)F)cc1)c1ccccc1` (stereo not given), the log fold change Tl+ flux in assay [1] was 0.0244; in assay [2] it was -0.0162; in assay [3], 0.018; in assay [4], -0.00984; in assay [5] it was 0.0614; in assay [6], 0.00979. The log fold change Tl+ flux in [7] is -0.0151; in [8], 0.00446; in assay [9] it was 0.0404; in [10], 0.0068.

Turning to `CC1=NC2SC=C(c3ccccc3Cl)N2C(=O)C1` (stereo not given), the log fold change Tl+ flux is -0.0123 in assay [1]; 0.0244 in [2]; -0.0252 in assay [3]; 0.00331 in assay [4]; -0.0675 in assay [5]; -0.0205 in [6]. Besides, the log fold change Tl+ flux in assay [7] was 0.0259; in assay [8], -0.0444; in assay [9], 0.037; in [10] it was 0.0321.

As for `CCOC(=O)c1c(N)n(-c2ccc(Cl)cc2)c2nc3ccccc3nc12`, the log fold change Tl+ flux was -0.0102 in assay [1]; 0.0245 in assay [2]; -0.0247 in assay [3]; 0.0204 in assay [4]; 0.0261 in [5]; -0.0291 in [6]. Besides, the log fold change Tl+ flux in assay [7] is -0.0146; in assay [8], -0.0215; in assay [9], 0.011; in [10] it was 0.0184.

With `O=C(NCC1CC1)c1ccccc1NS(=O)(=O)c1cccc2nonc12`, the log fold change Tl+ flux in [1] is 0.0757; in assay [2], 0.0238; in [3], 0.0491; in assay [4], 0.0071; in assay [5] it was -0.00954; in assay [6], 1.3e-05. For the same compound, the log fold change Tl+ flux was 0.0417 in assay [7], 0.0268 in [8], 0.0533 in assay [9] and 0.0216 in assay [10].
